This is part of a sample that, as a whole, favours compounds with a hit. Of some 83,000 tested, about 20% had one in any assay.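 Note: values are percent growth. 100 is the growth of untreated cells, values between 100 and 0 indicate rising inhibition; between -100 and 0 indicates cell death.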 Active and inactive are the calls of the source.
test system: HCT-15 colon; assay: NCI-60 one-dose screen, 48 h (100 = growth as untreated, 0 = no growth, -100 = all killed); conditions: 10 µM
Method: Growth inhibition of the HCT-15 human tumor cell line is measured as a screen for anti-cancer activity. Cells are grown in 96 well plates and exposed to the test compound for 48 hours. Compounds are tested at a single concentration, which is 10^-5 M for most compounds. The reported endpoint is percent growth (GI% or GIPRCNT), where numbers from 0 - 100% represent growth inhibition, and numbers from -100% - 0 represent cell death. For example, a value of 40 represents 60% growth inhibition. A value of 0 means no net growth occurred over the course of the experiment. A value of -40 indicates 40% of cells at the beginning of the experiment died by the end of the experiment. A value of -100 means all cells are dead at the end of the experiment.
NCI-60 Human Tumor Cell Lines Screen was performed using the standard one-dose NCI protocol, which is described in more detail at https://dtp.cancer.gov/discovery_development/nci-60/default.htm.
Compounds with GIPRCNT values below 10 were considered active. Activity score was based on GIPRCNT using the following formula: […]
Score is 0 for GIPRCNT values of 100 or above, 50 for GIPRCNT values of 0, and 100 for GIPRCNT values of -100.

Compound	growth
Nc1ccc(N)c([N+](=O)[O-])c1	109% (inactive)
Nc1ccc(N=Nc2ccc(O)cc2)c(N)n1	64.5% (inactive)
N#CC1(Nc2ccc3c4c(cccc24)CC3)CCCCC1	106% (inactive)
O=C(NC1CCCCC1)OCc1c(COC(=O)NC2CCCCC2)c(-c2ccc(Cl)c(Cl)c2)n2c1CCC2	33.6% (inactive)
Cc1cccc(C(=O)N(C(C)C)C(C)C)c1	96.7% (inactive)
CC(=O)OCC1CCCO1 (stereo not given)	100% (inactive)
Cc1cc(OCCO)cc(C)c1Cl	97.6% (inactive)
CCS(=O)(=O)c1cc(=O)[nH]c(=O)[nH]1	109% (inactive)
CN(C)c1ccc(CNC(C(=O)c2ccccc2)c2ccccc2)cc1 (stereo not given)	96.9% (inactive)
COc1cc2c3cc1Oc1c(OC)c(OC)cc4c1C(Cc1ccc(O)c(c1)Oc1ccc(cc1)CC3N(C)CC2)N(C)CC4 (stereo not given)	6.32% (active)
O=C(Cc1ccccc1)Cc1ccccc1	103% (inactive)
CC(C)(N)COS(=O)(=O)O	103% (inactive)
CC(CN1CCCCC1)NC(=O)c1scnc1-c1ccccc1 (stereo not given)	103% (inactive)
O=[N+]([O-])c1ccc(N=Nc2ccc(O)c3ccccc23)cc1	41.2% (inactive)
C#CCSc1nnnn1-c1ccc(Br)c(C)c1	95.4% (inactive)
CCOC(=O)c1[nH]c(C)c(C(C)=O)c1C	103% (inactive)
CCOc1ccccc1/C=N/Nc1nc2ccccc2o1	76.3% (inactive)
COC(=O)Nc1nc2ccc(C(=O)c3cccs3)cc2[nH]1	10.8% (inactive)
c1ccc2c(c1)Sc1ccccc1S2	105% (inactive)
CC(=O)OCCC(C)CCC=C(C)C (stereo not given)	92.5% (inactive)

Compound	growth
CC(=O)C1CCCCC1	95% (inactive)
CCOc1ccc(/C=N/N=C(N)N)cc1OCC	97.6% (inactive)
CC1CC(O)CC(C)(C)C1 (stereo not given)	100% (inactive)
CC1CCCC(CC(N)=O)CC1 (stereo not given)	107% (inactive)
Clc1ccc(-c2n[nH]c3c2Cc2ccccc2-3)cc1Cl	87.8% (inactive)
CCC(C)(C)C1CCC(O)CC1 (stereo not given)	88.9% (inactive)
O=C(O)CSCSCC(=O)O	98.7% (inactive)
C/C(=C\c1ccc([N+](=O)[O-])cc1)C(=O)O	103% (inactive)
OC1CCCc2ccccc21 (stereo not given)	108% (inactive)
COc1cc2cc(c1Cl)N(C)C(=O)C[C@H](OC(=O)[C@H](C)N(C)C(C)=O)[C@]1(C)O[C@H]1[C@H](C)[C@@H]1C[C@@](O)(NC(=O)O1)[C@H](OC)C=C/C=C(\C)C2	-14.5% (active)
CCS(=O)(=O)CCCl	91.8% (inactive)
CC1OC(Oc2c(-c3ccc(O)c(O)c3)oc3cc(O)cc(O)c3c2=O)C(O)C(O)C1O (stereo not given)	113% (inactive)
CN(C)c1ccc(C(c2ccc(O)cc2)c2ccc(N(C)C)cc2)cc1	70.8% (inactive)
CCOC(=O)c1cc(/C=C/c2ccc(Cl)cc2Cl)on1	-66.1% (active)
O=[N+]([O-])c1ccc(CO)cc1	98% (inactive)
C/C(=N\NC(=O)c1ccccc1N)c1ccccc1O	26.5% (inactive)
CC1(C)S(=O)(=O)OCCOS1(=O)=O	101% (inactive)
COc1ccc(C(=O)C(Br)C(Br)C(=O)O)cc1 (stereo not given)	98.1% (inactive)
CC1(C)/C(=C\CO)C2CCC1C2 (stereo not given)	105% (inactive)
C/C(=N/NC(N)=O)c1ccco1	102% (inactive)

Source: PubChem BioAssay (NCI)
